# Whole data set: some 25,000 sequences, median “ln(normalized median fluorescence intensity)” near 9.3, cut for the highest 2% near 10. The full list was thinned out, with the highest values kept by preference.
# Test system: PF3D7_0420300 AP2 domain 1 (GST-tagged)
# Test: gcPBM binding intensity (ln(normalized median fluorescence intensity)); higher = stronger DNA binding
# Outline: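 Using an Agilent 4 × 180k array, primer-extended double-stranded 36-bp intergenic genomic probes and negative controls were exposed for 1 h to GST-fused P. falciparum DNA-binding domains expressed in E. coli. Binding was carried out in 1× PBS with 1% milk, 0.2 mg/ml BSA, 0.5% salmon testes DNA and 0.03% Triton X-100, and protein was detected with Alexa488 anti-GST antibody and a 488 nm scan. Binding intensity is the highest Masliner-normalised natural-log median intensity across replicate spots of either probe orientation.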
row,Sequence,gcPBM binding intensity (ln)
1,ATATATTTTATTCCTATATATATATATATATATATA [GTGCAC_negctrl_site556],9.27
2,AAAAATTCAATAGGACGTACTAAAACATTCATTAAT [XGTACX_site1712],9.34
3,ATAATAATTAACCTATGTACATAGGAAAGTCATAAA [XGTACX_site4387],9.29
4,AGGATATGCAGACACACACACATATAGATTTATATA [CACACA_site7100],9.73
5,TATATATTATTTAAAACACACAAAAAAAAAAATTAT [CACACA_site89],9.59
6,TTAAACTTGAAACACACACACACACCGATATAAAAA [CACACA_site4578],10.2
7,CGCATACACGGACACACACACACATATATATATATA [CACACA_site4520],10.1
8,AAAAAAAAATATATAAACACACATATTTATATACAC [GTGCAC_negctrl_site545],9.61
9,TGTCATGATACATACACACACATACCCATACCCATA [CACACA_site5211],9.88
10,AAAAAAAATTCACACTGTACAAAAGCATAAATAAAC [XGTACX_site5408],9.75
11,AAATGAAAGAACAGCACACATATATATTATATATAA [CACACA_site2002],9.63
12,AAAAAAAAAAAAAACACACACACACCCATACCCATA [CACACA_site5577],10.1
13,CACACCCACCAACACACACACAAAAAAAAAAAGAAA [CACACA_site500],9.59
14,TTTATTTTATCATTTGCACACGCACCCAGACATAAA [CACACA_site4347],9.39
15,AAAAAAAAAAAAGAAACACACATATATATATATATA [CACACA_site140],9.23
16,ATATATATATATATATGTACATATTCACTTATATTT [XGTACX_site5324],9.18
17,ACCTATTTCAAACACACACACACACCCACAAACATA [CACACA_site977],10.4
18,AGTATACGCAGACACACACACACATATATATATATA [CACACA_site1735],9.98
19,AAATTAAAAAAAAATAAATAAAAAAAAAAAAAAAAT [CACACA_negctrl_site1611],9.35
20,TATATATATATATATACATGCATTTCTCATGTACAT [TGCATGCA_site621],9.14
21,TATTTATACCTATACACACACACACGGATATTTATA [CACACA_site7123],10.2
22,TACATACACAGACACACACACATATATATATATATA [CACACA_site3557],9.89
23,GTAAGAAACAGACACACACACATATATATATATATA [CACACA_site794],9.79

row,Sequence,gcPBM binding intensity (ln)
1,TATATTAAAAAAAAATGTACATATATATAATATATA [XGTACX_site1935],9.19
2,AAAAAGTGATTAAAATGTACAAAATGCATAAAAGAA [XGTACX_site6625],9.6
3,ATATATAAAATTATATGTACATATATCTATTTATAA [XGTACX_site3713],9.04
4,TATAGATACATATACACACACACACCCACATATATA [CACACA_site3436],10.2
5,ATAAAATTTTATATGGGTACATAATATAATATATAT [XGTACX_site8160],9.21
6,TATAAATATAAATACACACACATATATATTATATAT [CACACA_site4496],9.85
7,TATTTTAATTTTTGTTGTACGCAAATGTGAGGGCAT [XGTACX_site4663],9.17
8,TACATAAATTAAAACACACACACACTAATAAAAAAA [CACACA_site8712],10.1
9,ATATAATTATAAAATAAACACACATATATATTTATA [CACACA_site8039],9.48
10,TACAATTTATGACACACACACAATAATACCTATATA [CACACA_site6704],9.95
11,ATTTACATTCACTTATGTACTTATATAATTTTATTT [XGTACX_site8150],9.54
12,TACAAAAATATATAAACACACAAATATAATATATAT [CACACA_site2942],9.74
13,TATAAATAGAGGAAGCGTACATATATATATATATAT [XGTACX_site4993],9.34
14,TAAATAAATAAAAAAACACACATATATATATATATA [CACACA_site4029],9.51
15,TATATATTATATATATGTACTTATTCATATATATAA [XGTACX_site3860],9.06
16,CTCTTGTCATTTTGCACACACACATGGATAGGTTAT [CACACA_site5655],10.2
17,ATAAATGACAGACACACACACAAAAAAAAAAAACAA [CACACA_site2626],10.2
18,AAAAAAAAAAAACATACACACAAATATATACATACA [CACACA_site4011],9.89
19,TATCTCATAGTATACACACACACACCCACCCATATA [CACACA_site1739],10.4
20,ATAAAAATAAAATGGACACACATATATACATATTTG [CACACA_site3277],9.68
21,TACACCAAAAAAAAACGTACAAAATCCCACCCAGAC [XGTACX_site4622],10.6
22,ATATATATATAGTGCACACTTAAGAATATAAAGAGG [CACACA_site1151],9.45
23,GCATATGTTCAGCGTTGTACATAAAAAAAAACATAT [XGTACX_site5974],9.07

row,Sequence,gcPBM binding intensity (ln)
1,TGTAATAAATAGTACACACACACATATATATATATT [CACACA_site1388],9.94
2,AAAATTAAAAATAACACACACATATATATATTTATA [CACACA_site2776],9.84
3,TTGTTAATAAAAATATTGGAAAGTTTATAAAATTTT [CACACA_negctrl_site1487],8.9
4,ATATCGGGTGCATTAACACACATTTATTTGAATAAA [CACACA_site2350],9.24
5,ATATATATGAAACACACACACAAAAAAAAAAAAAAA [CACACA_site3647],9.69
6,TGTATTAACAAAAAGGTGCGGATATATATAAAAAAT [GTGCAC_site9473],9.61
7,TAAAGGCAAACAAACACACACACATATATACCTATA [CACACA_site7078],9.91
8,AAAAAATCACAACACACACACACACTAATAAAAAAA [CACACA_site8410],10.2
9,TATACTCATGGACACACACACATACACAGACATACA [CACACA_site5024],9.92
10,AAAAAAATAAAACACACACACAAAAAAATAAAAATA [CACACA_site465],10.2
11,AAAAAATATAAAAAAACACACAAAAAAAAAAAAAAA [CACACA_site1382],9.4
12,ATTCATCTATTTTGTAGTACTAAATATATATCTACT [XGTACX_site8790],9.46
13,AAAAAAAATTAAATAAATAAATATACACATATATAT [GTGCAC_negctrl_site394],9.26
14,CATACACCCATACATACACACATACATATATATATA [CACACA_site8591],9.7
15,AATTAATGGAAACAAGTCAAATGATCTTTATGCATA [TGCATGCA_negctrl_site540],9.13
16,GGAAACAAAAAATATATACACACTAATCATAAAAAA [CACACA_site7890],9.52
17,AAAAAAAAAACAAATACACACGCACCCAAAAAAAAA [CACACA_site8166],9.81
18,AAAAATAGACAAAAGAGTACAAGAAAAAAAGGGTTC [XGTACX_site7843],9.86
19,ACAAAAAAAAAAAAAAAAAGAAGAATATATCTATAT [CACACA_negctrl_site759],9.16
20,CCTTTATATTATAAAAGTACATAATATTTTATAAGT [XGTACX_site1629],8.96
21,AAAATATAATATAATGCACACATAAAACAAAAAAAA [CACACA_site8989],9.74
22,ACCGTGGGAGGACACACACACACACCCACATATATA [CACACA_site4339],10.2
23,AAAAAAAAAAAACACACACACACACTAGTACATACA [CACACA_site4551],10.2

row,Sequence,gcPBM binding intensity (ln)
1,GGCATACACAGACACACACACACACCCACATATATA [CACACA_site591],10.3
2,ATTAATATTTAGACTTGTACATATATAATATATGTC [XGTACX_site3766],9.2
3,TTATAAAATAAACTTACACACATGAAATATTATATT [CACACA_site1945],9.49
4,AGTATACACGAACACACACACACATATATAAATATA [CACACA_site6913],10.3
5,GAAAAGAAAAATAAACGTACATAAATATTAACATTA [XGTACX_site8213],9.2
6,TATATATATTGTTATTGTACACAAATATAGGAAATA [XGTACX_site7110],9.23
7,TTTTTTGTTAAGTTGGTGCAAACAATAGTTATTGAC,8.95
8,AAAAACAAAAAAGAAGCACACATATATATATATATA [CACACA_site8779],9.6
9,TATATATAGAAACACACACACACATATATATATATT [CACACA_site2539],10.1
10,AAAATATATACACAAACATGCATATAATAAATAAAT [TGCATGCA_site711],9.48
11,ATAAATATATATTTACGTACATATTATATATATATA [XGTACX_site6172],9.27
12,TATATATATAAACACACACACACACCCAAGCGTAGC [CACACA_site4210],10.1
13,TGCTTATATCTTATAATATTTATACATCATAATAAG [CACACA_negctrl_site629],9.17
14,TAATTTTTTTAAGAGAGTACATGACTCAACAGTTTA [XGTACX_site3103],8.76
15,TGTATCCATATTTGTTCACACACACCCATATTTATA [CACACA_site9190],10
16,TACACCCACCAACACACACACACACTAATAAAAAAA [CACACA_site8060],10.1
17,TATGTGCACCCATATACACACACAAATACAATGATA [CACACA_site8295],9.81
18,TATATATATATATATGCATGTACATATATTTGTTAT [TGCATGCA_site379],9.57
19,GATATATATTAATATACACACACACCGATATATATA [CACACA_site8462],10
20,AAACATTTACTATATTGTACTTAAGATCTTATCGTA [XGTACX_site3919],9.06
21,TATATACACATATATAAACACACAAAAAAAAAAAAA [CACACA_site8626],9.6

# Reference: the supplement of paper PMC11417369
